# According to PubChem BioAssay (NCI):
# The panel holds about 83,000 compounds, 20% with a hit somewhere; the sample as a whole holds those more often.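 Assay: single dose, 48 h. Readout: percent growth (0 = no net growth; negative = cell death). Active: <10.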 Unmarked numbers belong to inactive results. Activity calls are given as the source filed them.
# Test system: NCI-H23 lung
# Assay: NCI-60 one-dose screen, 48 h (100 = growth as untreated, 0 = no growth, -100 = all killed)
# Details: 10 µM unless noted
row,SMILES,growth
1,CCNCCCn1c2c(c3ccc(F)cc3c1=O)C(=O)c1cc(OC)cnc1-2,-40.4% (active)
2,CN(C)CCCN=c1cc2c(=O)n(CCCN(C)C)c(=O)c3c(NCCCN(C)C)cc4c(O)n(CCCN(C)C)c(=O)c1c4c3-2,21.1%
3,O=C(NN1C(=O)c2cc(C(=O)O)c(C(=O)O)cc2C1=O)c1ccncc1,108%
4,COc1ccc2c(c1)sc1nc(-c3ccc(Br)cc3)cn12,100%
5,O=C(CNC(=O)c1cccc2ccccc12)Nc1ccccc1Oc1cccc(O)c1,41.5% [5 µM]
6,NC(=N\N=C/Cc1ccccc1)/C(N)=N\N=C\Cc1ccccc1,104%
7,COc1cccc(/C=N/Nc2nc3ccccc3s2)c1OC,101%
8,COC(=O)c1cc2c(/C=C3/NC(=S)NC3=O)coc2n1C,103%
9,Cc1cc(=O)oc2cc(OCCn3c(C)nn(-c4ccc(Cl)cc4)c3=O)ccc12,45.8%
10,Cn1c(N2N=C(c3ccc(Cl)cc3)CC2c2ccccc2)nc(-c2ccccc2)c(C#N)c1=O (stereo not drawn),66.3%
11,Nc1ccc(N=Nc2ccccc2)cc1[N+](=O)[O-],90.7%
12,CCN(CC)CCCCCCCNc1c2ccc(Cl)cc2nc2ccc(OC)cc12,-24.3% (active)
13,Cc1sc2nc(NCc3ccccc3)[nH]c(=O)c2c1C,75.2%
14,COc1ccc(C(=O)/C=C/c2cccc(Nc3ccnc4cc(Cl)ccc34)c2)cc1,43.2%
15,CC(=O)N1N=C(c2ccc(Nc3nc(NCCO)nc(NCCO)n3)cc2)CC1c1ccc(Cl)cc1 (stereo not drawn),95.6%
16,Cc1csc(C#Cc2cncc(O)c2)n1,111%
17,CCOC(=O)C1C(=O)NC(C(=O)OCC)(C(=O)OCC)C1CC (stereo not drawn),112%
18,C=C1CCC2C3(C)COC(c4ccccc4)OC3CCC2(C)C1C/C=C1/C(=O)OCC1OC(C)=O (stereo not drawn),101%
19,COc1cc(/C=C/C(=O)C(C(=O)/C=C/c2ccc(OC(=O)CCNc3nnc(C)s3)c(OC)c2)C(=O)CCNc2nnc(C)s2)ccc1OC(=O)CCNc1nnc(C)s1,11.9%
20,Nc1nc(Nc2ccccc2SSc2ccccc2Nc2nc(N)nc(C(Cl)(Cl)Cl)n2)nc(C(Cl)(Cl)Cl)n1,54%

row,SMILES,growth
1,COC(=O)C1=CCC(n2cnc3c(N)ncnc32)O1 (stereo not drawn),92%
2,c1ccc(-c2oc(-c3ccccc3)c3ccccc23)cc1,99.2%
3,COc1ccc(CCN2C(=O)CCC3=C2CCCC3=O)cc1OC,98.2%
4,CCCCCc1c(C)[nH]c(/C=C2\N=C(c3ccc[nH]3)C=C2Oc2ccc(Cl)cc2)c1C,-46.3% [100 µM] (active)
5,O=C1Nc2ccc(Cl)cc2[C@@](C#CC2CC2)(C(F)(F)F)O1,87.8%
6,CC(=O)N1N=C(c2ccc(C(F)(F)F)cc2)CC1c1ccc2c(c1)OCO2 (stereo not drawn),79.2%
7,O=C(CN1CCN(c2ccc(Cl)cc2)CC1)N1CCN(c2nnc(-c3ccccc3)c(-c3ccccc3)n2)CC1,34.9%
8,NC(=O)NC1(C(=O)O)CCCC1,105%
9,Cc1ccc(C(=O)Cc2ccccc2)c(O)c1,101%
10,CCOC(=O)N1CCC(N=C2CSc3nnc(-c4cc(C(F)(F)F)cc(C(F)(F)F)c4)n3N2)CC1,15.3%
11,CCOC(=O)c1cc2oc(/C=C/c3cc(=O)c4cc(Cl)ccc4o3)cc2[nH]1,98.6%
12,O=c1ncc(-c2ccc(C(F)(F)F)cc2)c(NC2CCCCCC2)[nH]1,64.9%
13,CCOc1nc(-c2ccco2)n2nc(-c3ccco3)cc2n1,107%
14,O=C(N/N=C/c1cccc(O)c1)c1ccc(C(F)(F)F)nc1Nc1cccc(C(F)(F)F)c1,13.4%
15,CC(C)CNc1nc(N=[N+]=[N-])nc(NCC(C)C)n1,59.9% [100 µM]
16,COc1ccc2c3c(ccc2c1)C(=O)/C(=C\O)CC3,96.7%
17,O=C(NC1CCS(=O)(=O)C1)c1ccc(C(=O)c2ccccc2)cc1 (stereo not drawn),98.9%
18,COc1ccc2cc(-c3nc4ccccc4[nH]3)c(=O)oc2c1,93.1%
19,Cc1ccc(S(=O)(=O)N2CCN(C(=O)CSc3nc4ccc(C)cc4[nH]3)CC2)cc1,105%

# Test system: NCI-H226 lung
# Assay: as above
# Details: 10 µM unless noted
row,SMILES,growth
1,CCNCCCn1c2c(c3ccc(F)cc3c1=O)C(=O)c1cc(OC)cnc1-2,-59.1% (active)
2,CN(C)CCCN=c1cc2c(=O)n(CCCN(C)C)c(=O)c3c(NCCCN(C)C)cc4c(O)n(CCCN(C)C)c(=O)c1c4c3-2,-33.2% (active)
3,O=C(NN1C(=O)c2cc(C(=O)O)c(C(=O)O)cc2C1=O)c1ccncc1,95%
4,COc1ccc2c(c1)sc1nc(-c3ccc(Br)cc3)cn12,101%
5,O=C(CNC(=O)c1cccc2ccccc12)Nc1ccccc1Oc1cccc(O)c1,58.6% [5 µM]
6,NC(=N\N=C/Cc1ccccc1)/C(N)=N\N=C\Cc1ccccc1,104%
7,COc1cccc(/C=N/Nc2nc3ccccc3s2)c1OC,83.3%
8,COC(=O)c1cc2c(/C=C3/NC(=S)NC3=O)coc2n1C,110%
9,Cc1cc(=O)oc2cc(OCCn3c(C)nn(-c4ccc(Cl)cc4)c3=O)ccc12,50.1%
10,Cn1c(N2N=C(c3ccc(Cl)cc3)CC2c2ccccc2)nc(-c2ccccc2)c(C#N)c1=O (stereo not drawn),74.5%
11,Nc1ccc(N=Nc2ccccc2)cc1[N+](=O)[O-],86%
12,CCN(CC)CCCCCCCNc1c2ccc(Cl)cc2nc2ccc(OC)cc12,-18.2% (active)
13,Cc1sc2nc(NCc3ccccc3)[nH]c(=O)c2c1C,82.1%
14,COc1ccc(C(=O)/C=C/c2cccc(Nc3ccnc4cc(Cl)ccc34)c2)cc1,54.3%
15,CC(=O)N1N=C(c2ccc(Nc3nc(NCCO)nc(NCCO)n3)cc2)CC1c1ccc(Cl)cc1 (stereo not drawn),103%
16,Cc1csc(C#Cc2cncc(O)c2)n1,109%
17,CCOC(=O)C1C(=O)NC(C(=O)OCC)(C(=O)OCC)C1CC (stereo not drawn),97.7%
18,C=C1CCC2C3(C)COC(c4ccccc4)OC3CCC2(C)C1C/C=C1/C(=O)OCC1OC(C)=O (stereo not drawn),59.6%
19,COc1cc(/C=C/C(=O)C(C(=O)/C=C/c2ccc(OC(=O)CCNc3nnc(C)s3)c(OC)c2)C(=O)CCNc2nnc(C)s2)ccc1OC(=O)CCNc1nnc(C)s1,24.5%
20,Nc1nc(Nc2ccccc2SSc2ccccc2Nc2nc(N)nc(C(Cl)(Cl)Cl)n2)nc(C(Cl)(Cl)Cl)n1,64.6%

row,SMILES,growth
1,COC(=O)C1=CCC(n2cnc3c(N)ncnc32)O1 (stereo not drawn),87.5%
2,c1ccc(-c2oc(-c3ccccc3)c3ccccc23)cc1,104%
3,COc1ccc(CCN2C(=O)CCC3=C2CCCC3=O)cc1OC,105%
4,CCCCCc1c(C)[nH]c(/C=C2\N=C(c3ccc[nH]3)C=C2Oc2ccc(Cl)cc2)c1C,11.9% [100 µM]
5,O=C1Nc2ccc(Cl)cc2[C@@](C#CC2CC2)(C(F)(F)F)O1,81.4%
6,CC(=O)N1N=C(c2ccc(C(F)(F)F)cc2)CC1c1ccc2c(c1)OCO2 (stereo not drawn),96.5%
7,O=C(CN1CCN(c2ccc(Cl)cc2)CC1)N1CCN(c2nnc(-c3ccccc3)c(-c3ccccc3)n2)CC1,43.7%
8,NC(=O)NC1(C(=O)O)CCCC1,111%
9,Cc1ccc(C(=O)Cc2ccccc2)c(O)c1,102%
10,CCOC(=O)N1CCC(N=C2CSc3nnc(-c4cc(C(F)(F)F)cc(C(F)(F)F)c4)n3N2)CC1,29.4%
11,CCOC(=O)c1cc2oc(/C=C/c3cc(=O)c4cc(Cl)ccc4o3)cc2[nH]1,76.9%
12,O=c1ncc(-c2ccc(C(F)(F)F)cc2)c(NC2CCCCCC2)[nH]1,71.5%
13,CCOc1nc(-c2ccco2)n2nc(-c3ccco3)cc2n1,92.4%
14,O=C(N/N=C/c1cccc(O)c1)c1ccc(C(F)(F)F)nc1Nc1cccc(C(F)(F)F)c1,12.6%
15,CC(C)CNc1nc(N=[N+]=[N-])nc(NCC(C)C)n1,75.8% [100 µM]
16,COc1ccc2c3c(ccc2c1)C(=O)/C(=C\O)CC3,106%
17,O=C(NC1CCS(=O)(=O)C1)c1ccc(C(=O)c2ccccc2)cc1 (stereo not drawn),94.5%
18,COc1ccc2cc(-c3nc4ccccc4[nH]3)c(=O)oc2c1,97.5%
19,Cc1ccc(S(=O)(=O)N2CCN(C(=O)CSc3nc4ccc(C)cc4[nH]3)CC2)cc1,91.3%
